Pf Dd2 growth: inhibitors of Plasmodium falciparum Dd2 growth; P. falciparum Dd2 growth, SYBR Green, 72 h; Potency, µM (doses to about 28.9 µM), without a hit: top-dose activity, negative = inhibition, usual class: inhibitors; actives 4.3% (n = 120,000); active = well fitted inhibition curve with a large enough effect;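 note: plate controls were DMSO vehicle for no effect and reference drug for full effect; nearly all actives have a fitted effect of over 65% in size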
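Infected erythrocytes (Dd2, 0.3% parasitemia, 2.5% hematocrit final) are added to compound in RPMI-1640/Albumax II medium, grown 72 h at 37C in low oxygen, then lysed with saponin/Triton-X containing SYBR Green and read by fluorescence.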
Active calls of the source: *; i = inactive; [ ] = remark or other dose. Only a selection was taken, and hits are over-represented in it overall. Potency is the fitted concentration of half-maximal effect.

SMILES | Pf Dd2 growth
CC(C(=O)O)N1CC2(CCC1=O)CCN(C(=O)N1CCCC1)CC2 (stereo unspecified) | 3.4%
Cc1ccc(CN2C(=O)NC3(CCCN(C(=O)c4cccc(Cl)c4)C3)C2=O)cc1 (stereo unspecified) | i
Cc1noc(C)c1CC(=O)N1CCC(c2noc(-c3cnccn3)n2)C1 (stereo unspecified) | 37.5%[5.79 µM]
COc1ccc(-c2noc(C(=O)O)c2[C@@H](C)NC(=O)C2CCCC2)cc1 | -11.3%[44.1 µM]
COC[C@H]1CCCN1C(=O)C[C@@H]1O[C@H](CNS(=O)(=O)c2ccc(Cl)cc2)[C@@H](O)[C@H]1O | -0.8%
COC(=O)c1ccc2nc(CO[C@H]3CN(Cc4ccc(OC)nc4)C[C@H]3F)[nH]c2c1 | -2.1%[44.1 µM]
CCCCn1c(SCC(=O)Nc2cccc(OC)c2)nc2c(sc3ccccc32)c1=O | i
Cc1cc(CN2CCC3(CC2)CC(=O)c2ccc(Cl)cc2O3)no1 | i
COCCn1nnnc1C1CC2(CCOCC2)C(=O)N1Cc1cccnc1 (stereo unspecified) | -10.3%
C[C@@H](NC(=O)C1=C[C@@H](NS(=O)(=O)c2cccs2)[C@@H](O)[C@H](O)C1)C(N)=O | -0.1%[44.1 µM]
COc1cccc(CNC(=O)[C@@H]2C[C@@H](O)CN2C2CCN(C(=O)c3sc(C)nc3C)CC2)c1 | -19.1%
COCC(=O)N1C[C@@H](COC)[C@H](c2ccncc2)C1 | 29.2%
Cc1ccc2c(C(=O)NC3CC3)cnn2c1 | -6.2%[44.1 µM]
CCCNC1(Cc2cc(COc3ccccc3)on2)COC1 | -0.8%[44.1 µM]
CC(C)NC(=O)C1CCCN(c2ncnc3onc(-c4ccc(F)cc4)c23)C1 (stereo unspecified) | -2.8%
O=C(NCc1ccc(F)cc1)C1CCN(c2cn[nH]c(=O)c2)C1 (stereo unspecified) | -2.9%
Cc1onc(-c2cnn(C)c2NCc2ccc(C#N)cc2)c1C(=O)NC1CCCCC1 | -21.3%[44.1 µM]
CN1CCCN(S(=O)(=O)c2cccc(Cl)c2)c2ccccc21 | 11.2µM*
O=C1COCC2(CN1Cc1cccc(OC(F)(F)F)c1)CN(C(=O)c1cccs1)C2 | i
COc1cc(CN2CCN(c3ncccc3C#N)CC2CCO)cc(OC)c1 (stereo unspecified) | i
CCN(CCNC(=O)c1cc2c(s1)CN(C1CC1)C2)c1cccc(C)c1 | -26.8%
COC(=O)[C@@H](C)NC(=O)[C@H]1CN(S(=O)(=O)c2ccccc2)CCN1C(=O)N1CCOCC1 | 5.4%
CN(C)c1cccc(C(=O)Nc2nc3ccc(S(=O)(=O)N4CCCC4)cc3s2)c1 | 12.6µM*
CC(C)Oc1ccc(C(=O)NCC(c2ccc(N(C)C)cc2)N2CCCC2)cc1 (stereo unspecified) | 10µM*
C=CCn1cc2c3c(cccc31)[C@H](CC(C)C)N[C@H](C(=O)NCc1ccccc1)C2 | 7.08µM*
SMILES | Pf Dd2 growth
COCCNC(=O)C[C@@H]1C[C@H]2O[C@H](CNC3CCCC3)[C@@H](O)[C@H]2O1 | 22.9%[44.1 µM]
O=C(c1ccc(Oc2ccccc2)cc1)N1CCNc2cnc(Nc3cccnc3)nc2C1 | 12.6µM*
O=C1CC2CCN(Cc3ccc(F)c(F)c3F)CC2CCN1 (stereo unspecified) | 18.8%
O=C1CCN(S(=O)(=O)c2ccccc2)CCCC(C(=O)NCc2cccnc2)CCN1 (stereo unspecified) | -2.7%
COc1ccc(-c2nc3scc(CCNS(=O)(=O)c4ccccc4F)n3n2)cc1 | -10.8%
CN1CCN(Cc2nc(C3(O)CCN(C)CC3)cs2)CC1 | 4.3%[44.1 µM]
CC1=C[C@@H](CNCc2ccccn2)[C@H](C(C)C)C[C@H]1Cc1nnc(-c2ccccc2F)o1 | 3.16µM*
Cc1[nH]c2ccccc2c1C1(O)C(=O)N(Cc2ccc(Cl)cc2)c2ccccc21 (stereo unspecified) | i[5.79 µM]
CN(C)CCNC(=O)c1cc(-c2ccc(F)cc2)cc2ncn(C)c12 | i
CC1=C[C@@H](CNC(=O)c2cnccn2)[C@H](C(C)C)C[C@H]1CC(=O)N1CCOCC1 | i
CN(C)C(=O)c1cccnc1OC1CCNCC1 | 18.6%
CCC1C(=O)N(C)CCN1C(=O)c1coc(COc2ccc3c(c2)OCO3)n1 (stereo unspecified) | -15.0%
Cc1ccc(S(=O)(=O)c2nnn3c2nc(N2CCC(C)CC2)c2cc(Cl)ccc23)cc1C | 11.2µM*
Cn1c(=O)n([C@H]2CCCN(C(=O)C3CC3)C2)c2ncccc21 | -4.9%
COC(=O)c1ccc(NC(=O)c2c(NCc3ccc(C)o3)sc3c2CCCC3)cc1 | 10µM*
O=C(NCC(c1cccnc1)N1CCOCC1)C(=O)Nc1cccc(Cl)c1 (stereo unspecified) | -15.4%
COCCNc1nc2c([S+](=O)([O-])c3ccc(Br)cc3)nnn2c2ccccc12 | 1.4%
Cn1nc(C(=O)N2CCCCCCNC(=O)[C@@H]3CCCC[C@@H]32)c2ccccc21 | 2.24µM*
COc1ccc(N2CCN(C(=O)c3cn(CC(C)C)c(=O)c4c3c3ccccc3n4C)CC2)cc1 | 10µM*
